# Test results taken from ChEMBL document CHEMBL3988442, “University of Dundee, Small-Polar-MMV Screening Library” (2021).
# Among all 48,000 compounds or so, about 13,000 (27%) showed an effect of 50% or more. Some of the results follow.
# System: Wolbachia pipientis
# Test: Anti-Wolbachia Cell-Based Screen
# Type: functional
# Set-up: scale not given: in the data most compounds retested in dose-response had high values
# Settings: 5 µM
row,Compound,Percent Effect
1,Cc1nc(CN2CCN(C(=O)c3sccc3C3CC3)CC2)oc1C,120.2%
2,COCc1n[nH]/c(=N\C(=O)c2c3c(nc4onc(C)c24)CCC3)s1,76.74%
3,Cc1cc(C(=O)Nc2ccc(OCC3CCOCC3)cc2)[nH]n1,0.7277%
4,Cc1cc(CNc2ccc3nc(C4CC4)sc3c2)no1,-18.62%
5,Cn1ccnc1C(=O)N1C[C@@H]2CCN(c3cnccn3)C[C@@H]2C1.O=C(O)C(F)(F)F,-15.62%
6,COC(=O)c1sc(C(NC(=O)c2ccccc2)C2CC2)nc1C (stereo not drawn),-18.8%
7,CCOCc1ccccc1NC(=O)NC1CCN(CC(F)(F)F)C1 (stereo not drawn),4.433%
8,CCN1CCN2CCCN(S(=O)(=O)c3ccc(S(C)(=O)=O)cc3)C2C1=O (stereo not drawn),10.86%
9,CNC(=O)C1(N2CCC[C@H]2C(=O)NC2CCCCC2)CCOCC1.Cl,-2.575%
10,CCc1nnc(N2CCN(CCc3ccccc3)C(=O)C2)o1,-17.07%
11,CCc1nnc2n1CCN(CC(=O)Nc1cc(C)on1)C2,-12.71%
12,COc1ccc(C2(CNC(C)c3nnc(C)o3)CCCCC2)cc1 (stereo not drawn),-5.469%
13,Cc1ccc(S(=O)(=O)N2CCN(CCCn3ccnc3)CC2)cc1,-7.959%
14,Cc1oc(-c2cccc(F)c2)nc1CN1CCOCS1(=O)=O,-0.8413%
15,COCc1nn(C)c2c1CN(C(=O)c1ccno1)CC2,7.505%
16,Cc1ncsc1C(=O)N(C)Cc1ccncc1,-15.3%
17,CC(=O)NCCCC(=O)NC(C)c1nnc2n1CCC2 (stereo not drawn),91.49%
18,CN(C)CC(=O)N1CCC2(CCc3ccc(-c4ccncc4)cc32)CC1.O=C(O)C(F)(F)F.O=C(O)C(F)(F)F,-5.921%
19,CNS(=O)(=O)c1ccc(CN2CCCN(CC(C)C)CC2)cc1,8.265%
20,CC(C)=Cc1c(-c2ccccc2)ncn1CCS(C)(=O)=O,-13.72%
21,Cc1nc(C(=O)N2CCOC(Cc3ccc(F)cc3)C2)co1 (stereo not drawn),139%
22,Cn1cnc(-c2nc(C(=O)NCC3CCCO3)c3ccccn23)c1 (stereo not drawn),-2.484%
23,c1cc(-c2cnc(NC3CC3)nc2[C@H]2CCCO2)ccn1,171.5%

row,Compound,Percent Effect
1,CN(Cc1ccco1)[C@@H]1CN(Cc2cnn(C)c2)[C@@H]2CCCO[C@H]12.O=C(O)C(F)(F)F.O=C(O)C(F)(F)F,12.06%
2,Cc1occc1C(=O)Nc1ccnc(OC2CCOC2)c1 (stereo not drawn),30.35%
3,COCCN(CCOC)c1ncccc1Cl,3.894%
4,CN1CCCC1c1cccc(Cc2ccc(F)cc2)n1 (stereo not drawn),109.9%
5,CN(C)c1nc2c(c(=O)[nH]1)CCN(C(=O)c1c[nH]c(=O)c(Cl)c1)C2,24.13%
6,Cc1cc(C(=O)NCc2ccc(-c3n[nH]cc3C(=O)N(C)C)cc2)on1,136.2%
7,CC(NC(=O)N(C)Cc1ccsc1)c1ccc2c(c1)OCO2 (stereo not drawn),-7.719%
8,O=C(c1ccc2c(c1)[nH]c(=O)n2C1CCCC1)N1CCC1,-5.446%
9,Cc1[nH]ccc1C(=O)N1CCC2(CC1)c1nc[nH]c1CCN2CC(C)C,14.8%
10,Cc1ccccc1C1(CNC(=O)c2ccc(S(C)(=O)=O)cc2)CC1,72.54%
11,O=C(O)COc1ccc(CN2CCCC(CCc3ccccc3)C2)cc1 (stereo not drawn),98.9%
12,c1cnnc(N2CCCC2CNCc2cnc(N3CCCC3)nc2)c1 (stereo not drawn),-1.846%
13,CN(C(=O)Nc1ccncc1)C1CCN(c2ccc(Cl)cc2)CC1,99.54%
14,Cn1cc(S(=O)(=O)N2CCCC2CC(=O)c2cccs2)cn1 (stereo not drawn),-23.33%
15,CCOCC1CN(Cc2csc(C)n2)Cc2nccn2C1.O=C(O)C(F)(F)F (stereo not drawn),-4.835%
16,COC(=O)CCNC(=O)c1ccc(OCc2ccccc2)nc1,0.7688%
17,O=C(O)C(F)(F)F.O=C(c1ccco1)N1CCCC2(CN(Cc3cccs3)CCO2)C1 (stereo not drawn),7.002%
18,CC(C)OCCS(=O)(=O)NC1CCN(C2CCCC2)C1 (stereo not drawn),-4.658%
19,COc1ccc(F)cc1NC(=O)NCC1(C)COC1,5.652%
20,Cn1cc(C(O)CNC(=O)c2cc(Br)ccc2Cl)cn1 (stereo not drawn),133.1%
21,CN(C)c1nc(N)nc(CN2CCC(c3nc4ccccc4o3)CC2)n1,-47.21%
22,COCC(=O)N1CCOC(c2ccc(N(C)C)cn2)C1 (stereo not drawn),108.5%
23,C=C1C(C)(C)[C@H]2CC[C@]1(C(=O)N1CCC(n3cc(CCO)nn3)CC1)C2,95.18%

row,Compound,Percent Effect
1,CN(Cc1ccncc1)C(=O)Nc1cnn(CC(N)=O)c1,-7.922%
2,CN(C)[C@@H]1CN(C(=O)c2cc3cccc(F)c3[nH]2)C[C@H]1O,116.9%
3,CS(=O)(=O)CC1CCCN(C(=O)Cn2cccc(C(F)(F)F)c2=O)C1 (stereo not drawn),2.203%
4,CCN(CC)S(=O)(=O)N1CCCC(c2nccn2Cc2ccncc2)C1 (stereo not drawn),6.265%
5,O=C(CCC1CCN(Cc2ccncc2)CC1)Nc1ccccc1Cl,-2.559%
6,COc1ccc(-c2cn(CCSc3ncn[nH]3)nn2)cn1,4.594%
7,CS(=O)(=O)NCC1CCCN(C(=O)Nc2ccccc2F)C1 (stereo not drawn),119.4%
8,Cc1cc(C)n2nc(C(=O)N3CCCC4(CNC(=O)O4)C3)cc2n1 (stereo not drawn),1.638%
9,Cc1ccc(NS(C)(=O)=O)c(C(=O)NCCC(=O)NC(C)C)c1,-8.186%
10,O=C(NCCCN1CCN(c2ncccn2)CC1)NCC1CCOC1 (stereo not drawn),1.135%
11,CN(C)S(=O)(=O)N1C[C@@H]2CC[C@H](C1)N(CCC(=O)NCc1ccco1)C2,-9.336%
12,Cn1cc(CN2CC[C@H]3C[C@@H](c4nc(C5CC5)cs4)O[C@@H]3C2)cn1,-0.3412%
13,COc1cccc(CN2CC(O)CN(C(=O)C(C)(C)C)CC2=O)c1OC (stereo not drawn),116.9%
14,OCCN1CCC(Cc2nccs2)CC1,98.4%
15,Cc1cccc(N2CCN(C(=O)Nc3cnn(CC(N)=O)c3)CC2)c1,-8.219%
16,CN(C)CCOc1ccc(CNC(=O)c2cccc3[nH]ncc23)cc1,-2.455%
17,COCCN(c1ccncc1)S(=O)(=O)c1cc(C)cc(F)c1,-2.462%
18,Cc1ccc(C)c2c(O)cc(CNCc3ccc(S(N)(=O)=O)cc3)nc12,-3.225%
19,NC(=O)c1ccc(N2CCN(Cc3c(Cl)cncc3Cl)CC2)nc1,-3.438%
20,Cc1cnn(CC2CN(CCCS(=O)(=O)N(C)C)CCO2)c1 (stereo not drawn),6.483%
21,Cc1nc(CN(C)C2CCN(Cc3cccc(F)c3)C2)no1 (stereo not drawn),130.9%
22,Cn1nc(CN2CCCC2)c2c1CN(C(=O)c1ccc[nH]1)CC2,-10.94%
